Experimental data reported in PubChem BioAssay (NCATS).
Active and inactive are the calls of the source. Calls come from the whole dose curve.

Settings: Ebola virus entry assay, ratio channel readout

Structure (SMILES)	outcome	AC50
CO[C@@H]1[C@@H](O[C@@H]2O[C@H](C)[C@@H](O[C@H]3C[C@@](C)(O)[C@@H](O)[C@H](C)O3)[C@H](N(C)C)[C@H]2O)[C@@H](CC=O)C[C@@H](C)[C@@H](O[C@@H]2CC[C@H](N(C)C)[C@@H](C)O2)/C=C/C=C/C[C@@H](C)OC(=O)C[C@H]1O	inactive	–
CC(C)CN(C[C@@H](O)[C@H](Cc1ccccc1)NC(=O)O[C@@H]1CCOC1)S(=O)(=O)c1ccc(N)cc1	inactive	–
CC(C)[C@H](N)C(=O)OCC(CO)OCn1cnc2c(=O)[nH]c(N)nc21 (stereo not given in full)	inactive	–
COc1cc([C@@H]2c3cc4c(cc3[C@@H](O[C@@H]3O[C@@H]5CO[C@@H](c6cccs6)O[C@@H]5[C@H](O)[C@@H]3O)[C@H]3COC(=O)[C@H]23)OCO4)cc(OC)c1O	inactive	–
Cc1nnc2n1-c1ccc(Cl)cc1C(c1ccccc1)=NC2	inactive	–
CCC(=O)OC(OP(=O)(CCCCc1ccccc1)CC(=O)N1C[C@H](C2CCCCC2)C[C@H]1C(=O)O)C(C)C (stereo not given in full)	inactive	–
COc1ccnc(CS(=O)c2nc3cc(OC(F)F)ccc3[nH]2)c1OC (stereo not given)	inactive	–
O=C(O[C@H]1CN2CCC1CC2)N1CCc2ccccc2[C@@H]1c1ccccc1	–	7.95 µM (active)
C[C@]12CCC(=O)C=C1CC[C@H]1[C@@H]3CC[C@](O)(C(=O)CO)[C@@]3(C)C[C@H](O)[C@@]12F	inactive	–
CN(C)CCc1c[nH]c2ccc(Cn3cncn3)cc12	inactive	–
